Activity calls are given as the source filed them. Unless noted, the rule behind the calls is not given here.
Tests used:
[1] = system: XIP peptide (Xip251-270) binding; experiment: XIP fragment 251-270 binding compounds – biochemical, small-molecule microarray, fluorescence 635/667 nm, 0.1 µg/mL protein, primary screen (AID 1182); details: fluorescent protein binding, 635 nm, higher = more signal, called active from +8 up or from −8 down
XIP peptide (Xip251-270) = experiment: compounds binding XIP fragment 251-270 – biochemical, small-molecule microarray, fluorescence 635/667 nm, 0.5 µg/mL protein, primary screen (AID 1183); details: fluorescence 635 nm, higher = more signal
[2] = blood-stage malaria parasite viability loss – strain 3D7, DAPI fluorescence, 100 nL, primary screen (AID 1184);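 note: parasites grown inside human red blood cells in medium with human serum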; details: P. falciparum 3D7 growth, 3 d, higher = more signal
[3] = molecular target: Homeobox protein Hox-A13 (Mus musculus) (UniProt Q62424); experiment: disruptors of Hoxa13 oligonucleotide interaction – biochemical, fluorescence polarization, labeled oligonucleotide, primary screen (AID 1185); details: Hoxa13:DNA binding, 15 min, higher = more signal, called active from +8 up or from −8 down
[4] = blockers of DNA damage checkpoint Chk1 activation – imaging, HeLa, hydroxyurea, phospho-Chk1 antibody, percent positive cells, primary screen (AID 1186); details: hydroxyurea-induced phospho-Chk1 immunofluorescence imaging, higher = more signal
[5] = blockers of DNA damage checkpoint Chk1 activation – imaging, HeLa, hydroxyurea, phospho-Chk1 nuclear intensity, primary screen (AID 1187); details: hydroxyurea-induced phospho-Chk1 immunofluorescence imaging, higher = more signal

Sequence of Homeobox protein Hox-A13 (Mus musculus) (Q62424 whole entry, looked up): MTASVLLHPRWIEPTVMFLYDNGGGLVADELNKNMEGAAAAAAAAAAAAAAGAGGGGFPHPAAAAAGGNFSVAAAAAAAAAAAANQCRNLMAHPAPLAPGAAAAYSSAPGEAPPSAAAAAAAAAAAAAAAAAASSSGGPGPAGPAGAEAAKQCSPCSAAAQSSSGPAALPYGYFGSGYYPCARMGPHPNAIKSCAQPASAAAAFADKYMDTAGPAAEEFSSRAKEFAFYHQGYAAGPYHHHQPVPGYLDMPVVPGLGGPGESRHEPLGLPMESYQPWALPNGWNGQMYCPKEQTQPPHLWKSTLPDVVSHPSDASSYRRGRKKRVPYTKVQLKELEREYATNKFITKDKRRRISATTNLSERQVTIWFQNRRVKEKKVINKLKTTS

Row | Structure (SMILES) | composite z-score [1] | composite z-score (XIP peptide (Xip251-270)) | z-score [2] | z-score [3] | z-score [4] | z-score [5]
1 | COc1cc2c(cc1O)C(c1ccc(CN3CCCC3)cc1)N(Cc1ccc([N+](=O)[O-])o1)CC2 (stereo unspecified) | 0.119 (inactive) | -0.0067 | -0.672 | -7.64 (inactive) | 0.191 (inactive) | 0.134 (inactive)
2 | COC(=O)[C@]1(CO)N=C(c2ccc(OCCCO)cc2)O[C@@H]1c1ccccc1CN=[N+]=[N-] | 0.495 (inactive) | -0.116 | -0.217 | -5 (inactive) | -0.33 (inactive) | -0.658 (inactive)
3 | COCCOC(=O)N1C(=O)[C@@]2(c3cc(C#CC4(O)CCCCCC4)ccc31)[C@H](c1ccccc1OCCO)N1[C@H](c3ccccc3)[C@H](c3ccccc3)OC(=O)[C@H]1[C@@H]2C(=O)N1CCCCCCC1 | 1.86 (inactive) | 0.727 | -1.93 | 3.98 (inactive) | -0.531 (inactive) | -0.561 (inactive)
4 | COCCOC(=O)N1C(=O)[C@@]2(c3cc(C#CC4=CCCCC4)ccc31)[C@H](c1ccccc1OCCO)N1[C@H](c3ccccc3)[C@H](c3ccccc3)OC(=O)[C@H]1[C@@H]2C(N)=O | -0.0632 (inactive) | 0.558 | -2.27 | -0.721 (inactive) | -0.254 (inactive) | -0.167 (inactive)
5 | CC(C)N1CC=CC23O[C@@H]4C=CCCOC(=O)C4[C@H]2C(=O)N(CCCCCO)[C@@H]3C1=O (stereo partly specified) | 0.192 (inactive) | -0.386 | 0.263 | -3.86 (inactive) | -0.389 (inactive) | 0.0936 (inactive)
6 | O=C1NC(=O)C2C1C=CC(C(O)c1ccc(F)cc1)N2Nc1ccccn1 (stereo unspecified) | -0.184 (inactive) | 0.13 | 1.25 | -1.55 (inactive) | 0.255 (inactive) | 0.0273 (inactive)
7 | O=C1N(CCS(=O)(=O)c2ccccc2)c2ccccc2[C@@H]2OC(c3ccc(OCCCO)cc3)=N[C@]12CCS(=O)(=O)c1ccccc1 | 3.92 (inactive) | 0.83 | -2.18 | 0.806 (inactive) | 0.38 (inactive) | 0.682 (inactive)
8 | CC(C)[Si](C#CCCCC#N)(O[C@H](c1ccccc1)c1cn([C@H](C)c2ccccc2)nn1)C(C)C | -0.301 (inactive) | 0.415 | -0.133 | -0.445 (inactive) | -0.228 (inactive) | -0.174 (inactive)
9 | CCCC=C(CCC)[C@@H](NC(=O)c1ccco1)c1ccc(C(=O)OC)cc1 | 0.192 (inactive) | 0.585 | -0.465 | -1.4 (inactive) | -0.125 (inactive) | -0.17 (inactive)
10 | Cc1ccc(F)cc1S(=O)(=O)N[C@@H]1CCN(Cc2ccc3[nH]ccc3c2)C1 | -0.0141 (inactive) | 0.261 | -1.3 | -4.14 (inactive) | 0.29 (inactive) | -0.075 (inactive)
11 | CN(C)CCCC[C@@H]1NC(=O)[C@@H]2C[C@H](C(=O)NCc3ccc(F)cc3)[C@H](c3ccc(O)cc3)N2C1=O | -0.23 (inactive) | 0.886 | -0.532 | -1.16 (inactive) | 0.336 (inactive) | 0.142 (inactive)
12 | COCCOC(=O)N1C(=O)[C@@]2(c3cc(C#CCC(C(=O)OC)C(=O)OC)ccc31)[C@H](C(=O)N1CCc3cc(OC)c(OC)cc3C1)[C@H]1C(=O)O[C@H](c3ccccc3)[C@H](c3ccccc3)N1[C@@H]2c1ccc(O)cc1 | 0.596 (inactive) | 0.676 | -2.02 | -1.46 (inactive) | 0.182 (inactive) | 0.424 (inactive)
13 | O=C1O[C@@H](c2ccccc2)[C@@H](c2ccccc2)N2[C@@H](c3ccc(OCCO)cc3)[C@]3(C(=O)Nc4ccc(C#CCCO)cc43)[C@@H](C(=O)Nc3nc4ccccc4s3)[C@H]12 | 0.469 (inactive) | 0.487 | -1.86 | 1.8 (inactive) | -0.234 (inactive) | -0.41 (inactive)
14 | COc1ccc(C(O)C2C=CC3C(=O)N(C)C(=O)C3N2Nc2ccc([N+](=O)[O-])cc2[N+](=O)[O-])cc1OCc1ccccc1 (stereo unspecified) | -0.237 (inactive) | 0.753 | 0.664 | -2.98 (inactive) | 0.47 (inactive) | 0.219 (inactive)
15 | N[C@@H](Cc1ccccc1)Cn1cc(C2(O)CCCCC2)nn1 | -0.0563 (inactive) | 0.0069 | 0.493 | -3.59 (inactive) | 0.43 (inactive) | 0.426 (inactive)
16 | CCCCCN1CC=CC23O[C@@H]4C=CCOC(=O)[C@@H]4[C@H]2C(=O)N(CCCCCO)[C@@H]3C1=O (stereo partly specified) | 0.213 (inactive) | -0.228 | -0.423 | -3.88 (inactive) | -0.845 (inactive) | -0.498 (inactive)

Source: PubChem BioAssay
